{"source": "PubChem BioAssay (Tox21)", "key": {"[1]": {"biological_target": "Cytochrome P450 2C19 (Homo sapiens) (UniProt P33261)", "sequence (P33261 whole entry, looked up)": "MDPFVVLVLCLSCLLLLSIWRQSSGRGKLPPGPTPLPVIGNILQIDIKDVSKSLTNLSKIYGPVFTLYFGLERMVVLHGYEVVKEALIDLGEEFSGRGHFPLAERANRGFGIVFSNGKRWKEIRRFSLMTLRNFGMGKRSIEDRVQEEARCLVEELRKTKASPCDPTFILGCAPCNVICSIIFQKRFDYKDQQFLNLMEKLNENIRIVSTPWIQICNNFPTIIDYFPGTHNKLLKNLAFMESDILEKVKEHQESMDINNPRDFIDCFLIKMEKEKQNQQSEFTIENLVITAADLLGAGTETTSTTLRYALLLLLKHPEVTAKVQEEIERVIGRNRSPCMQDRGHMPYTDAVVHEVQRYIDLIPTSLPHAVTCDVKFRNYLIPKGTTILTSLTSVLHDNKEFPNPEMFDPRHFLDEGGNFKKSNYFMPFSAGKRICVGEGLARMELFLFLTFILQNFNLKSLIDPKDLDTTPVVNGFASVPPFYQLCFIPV", "experiment": "Cytochrome P450 Family 2 Subfamily C Member 19 (CYP2C19) small molecule antagonists: luciferase reporter qHTS assay (AID 1671197); also: nearly all actives have a fitted effect of over 65% in size; also: potency is read from the fitted curve at half-maximal effect", "conditions": "P450-Glo CYP2C19 enzyme, luciferin luminescence, 1 h; series mostly up to 115 µM", "procedure,_shortened": "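Relative luminescence units recorded 20 min after the detection reagent stopped a 1 h, 37C CYP2C19 reaction on proluciferin substrate, which was started by NADPH regeneration following 10 min room-temperature compound preincubation; ketoconazole positive control.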"}, "[2]": {"biological_target": "Cytochrome P450 1A2 (Homo sapiens) (UniProt P05177)", "sequence (P05177 whole entry, looked up)": "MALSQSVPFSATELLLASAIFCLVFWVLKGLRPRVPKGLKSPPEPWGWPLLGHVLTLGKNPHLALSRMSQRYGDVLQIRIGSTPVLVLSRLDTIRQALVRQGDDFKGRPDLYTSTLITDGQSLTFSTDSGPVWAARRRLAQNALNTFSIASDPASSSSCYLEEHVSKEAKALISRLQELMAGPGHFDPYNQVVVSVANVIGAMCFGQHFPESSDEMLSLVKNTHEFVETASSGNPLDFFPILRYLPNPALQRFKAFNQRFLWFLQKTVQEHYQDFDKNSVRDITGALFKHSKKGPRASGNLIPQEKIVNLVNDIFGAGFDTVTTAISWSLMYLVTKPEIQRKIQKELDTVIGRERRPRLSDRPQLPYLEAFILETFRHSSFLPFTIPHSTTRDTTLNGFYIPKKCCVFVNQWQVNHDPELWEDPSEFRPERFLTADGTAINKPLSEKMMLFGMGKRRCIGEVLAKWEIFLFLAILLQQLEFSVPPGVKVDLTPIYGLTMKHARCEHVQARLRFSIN", "experiment": "Cytochrome P450 Family 1 Subfamily A Member 2 (CYP1A2) small molecule antagonists: luciferase reporter qHTS assay (AID 1671199); also: nearly all actives have a fitted effect of over 50% in size; also: potency is read from the fitted curve at half-maximal effect", "conditions": "P450-Glo CYP1A2 enzyme, luciferin luminescence, 1 h; series mostly up to 115 µM", "procedure,_shortened": "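Luminescence from luciferin formed by CYP1A2 from a proluciferin substrate, read 20 min after detection reagent. Compound was pre-incubated 10 min with enzyme-substrate, and reaction started with NADPH regeneration solution for 1 h at room temperature; furafylline control.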"}, "[3]": {"biological_target": "Voltage-gated inwardly rectifying potassium channel KCNH2 (Homo sapiens) (UniProt Q12809)", "sequence (Q12809 whole entry, looked up)": "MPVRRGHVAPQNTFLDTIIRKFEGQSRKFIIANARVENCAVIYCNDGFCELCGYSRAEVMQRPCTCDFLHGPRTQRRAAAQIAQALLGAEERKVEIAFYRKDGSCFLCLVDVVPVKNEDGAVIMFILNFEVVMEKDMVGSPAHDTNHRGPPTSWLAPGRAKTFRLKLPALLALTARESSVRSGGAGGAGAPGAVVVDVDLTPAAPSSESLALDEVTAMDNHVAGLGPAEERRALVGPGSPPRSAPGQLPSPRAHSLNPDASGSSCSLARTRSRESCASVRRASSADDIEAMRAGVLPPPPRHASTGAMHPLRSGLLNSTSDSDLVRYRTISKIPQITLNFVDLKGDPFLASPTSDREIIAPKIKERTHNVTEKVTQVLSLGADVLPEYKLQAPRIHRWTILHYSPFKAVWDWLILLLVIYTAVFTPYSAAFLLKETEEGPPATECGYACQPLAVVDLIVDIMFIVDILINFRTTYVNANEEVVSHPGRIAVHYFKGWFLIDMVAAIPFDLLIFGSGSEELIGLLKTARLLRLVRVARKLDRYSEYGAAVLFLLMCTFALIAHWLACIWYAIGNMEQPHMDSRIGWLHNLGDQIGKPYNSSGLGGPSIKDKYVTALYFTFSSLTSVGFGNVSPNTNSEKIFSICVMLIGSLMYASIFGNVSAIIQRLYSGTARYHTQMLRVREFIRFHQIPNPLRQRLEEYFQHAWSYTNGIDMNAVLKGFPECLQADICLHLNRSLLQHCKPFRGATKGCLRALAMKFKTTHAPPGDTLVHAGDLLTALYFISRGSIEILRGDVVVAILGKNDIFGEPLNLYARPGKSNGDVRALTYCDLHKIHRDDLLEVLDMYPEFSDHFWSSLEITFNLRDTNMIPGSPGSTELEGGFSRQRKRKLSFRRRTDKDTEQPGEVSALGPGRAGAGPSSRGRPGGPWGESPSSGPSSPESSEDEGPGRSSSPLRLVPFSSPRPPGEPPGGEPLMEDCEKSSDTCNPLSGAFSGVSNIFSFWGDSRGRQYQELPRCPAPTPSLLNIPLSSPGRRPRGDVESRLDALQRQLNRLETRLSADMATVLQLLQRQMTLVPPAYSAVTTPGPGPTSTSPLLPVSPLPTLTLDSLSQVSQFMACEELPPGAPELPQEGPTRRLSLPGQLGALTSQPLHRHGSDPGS", "experiment": "Human Ether-a-go-go-Related Gene (hERG) channel small molecule antagonists: fluorescence cell-based qHTS assay (AID 1671200);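 also: hERG-expressing U2OS cells given a thallium stimulus after FluxOR II dye loading; nearly all actives have a fitted effect of over 50% in size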", "conditions": "hERG-U2OS cells, FluxOR thallium flux fluorescence; series mostly up to 76.8 µM", "procedure,_shortened": "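Channel function was assessed by thallium flux. Cells seeded the previous day and kept at 37 C took up FluxOR II dye over 1 h in the dark at room temperature, then sat another 10 min before stimulation.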"}, "[4]": {"biological_target": "Cytochrome P450 3A4 (Homo sapiens) (UniProt P08684)", "sequence (P08684 whole entry, looked up)": "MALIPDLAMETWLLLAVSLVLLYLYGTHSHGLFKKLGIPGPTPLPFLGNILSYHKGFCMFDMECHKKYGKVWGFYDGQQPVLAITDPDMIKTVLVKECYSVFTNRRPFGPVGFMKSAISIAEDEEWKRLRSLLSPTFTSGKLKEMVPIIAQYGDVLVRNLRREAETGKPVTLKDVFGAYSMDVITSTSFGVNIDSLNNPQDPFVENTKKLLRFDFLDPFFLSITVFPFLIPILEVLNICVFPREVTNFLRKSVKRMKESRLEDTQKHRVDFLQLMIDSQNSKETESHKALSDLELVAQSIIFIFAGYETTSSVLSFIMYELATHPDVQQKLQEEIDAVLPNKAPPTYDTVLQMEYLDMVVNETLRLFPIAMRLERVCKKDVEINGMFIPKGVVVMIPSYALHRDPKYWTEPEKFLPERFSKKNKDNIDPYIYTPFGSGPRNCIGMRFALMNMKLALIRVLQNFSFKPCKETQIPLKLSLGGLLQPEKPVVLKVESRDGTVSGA", "experiment": "Cytochrome P450 Family 3 Subfamily A Member 4 (CYP3A4) small molecule antagonists: luciferase reporter qHTS assay (AID 1671201); also: nearly all actives have a fitted effect of over 50% in size; also: potency is read from the fitted curve at half-maximal effect", "conditions": "P450-Glo CYP3A4 enzyme, luciferin luminescence, 1 h; series mostly up to 115 µM", "procedure,_shortened": "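Compounds in DMSO were pin-transferred onto CYP3A4 enzyme-substrate mix and held 10 min at room temperature. NADPH regenerating solution started the reaction for 1 h; luciferin detection reagent stopped it, and luminescence was read after 20 min.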"}, "[5]": {"biological_target": "Cytochrome P450 2C9 (Homo sapiens) (UniProt P11712)", "sequence (P11712 whole entry, looked up)": "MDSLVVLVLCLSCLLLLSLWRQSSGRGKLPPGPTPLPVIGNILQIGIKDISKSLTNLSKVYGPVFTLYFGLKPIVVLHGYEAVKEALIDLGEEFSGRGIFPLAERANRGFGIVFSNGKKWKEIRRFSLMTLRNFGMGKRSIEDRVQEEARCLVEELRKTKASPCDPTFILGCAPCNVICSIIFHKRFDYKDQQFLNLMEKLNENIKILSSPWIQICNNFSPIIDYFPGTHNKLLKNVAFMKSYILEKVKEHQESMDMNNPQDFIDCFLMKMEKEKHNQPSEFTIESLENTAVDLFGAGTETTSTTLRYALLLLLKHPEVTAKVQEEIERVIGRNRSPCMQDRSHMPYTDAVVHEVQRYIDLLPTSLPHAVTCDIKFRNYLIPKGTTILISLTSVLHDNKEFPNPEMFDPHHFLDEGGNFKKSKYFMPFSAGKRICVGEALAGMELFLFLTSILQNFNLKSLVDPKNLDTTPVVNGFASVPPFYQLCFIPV", "experiment": "Cytochrome P450 Family 2 Subfamily C Member 9 (CYP2C9) small molecule antagonists: luciferase reporter qHTS assay (AID 1671198); also: potency is read from the fitted curve at half-maximal effect; nearly all actives have a fitted effect of over 50% in size", "conditions": "P450-Glo CYP2C9 enzyme assay, luciferin luminescence; series mostly up to 115 µM", "procedure,_shortened": "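CYP2C9 activity was measured with a P450-Glo proluciferin substrate. Enzyme–substrate mix was held with compound for 10 min at room temperature, then NADPH regeneration solution was added for 1 h at 37C. Luciferin product was read as luminescence.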"}}, "note": "Records with an inconclusive call do not appear. Entries that show only a call come without a potency. Calls of active or inactive are those of the source. Calls follow the shape of the dose curve; as a rule, active = well fitted curve in the direction sought with a large enough effect in the repeat runs; inconclusive = weak or mixed curves; inactive = no such curve, though single readings can be large; an effect the other way counts as inactive or inconclusive.", "data": [{"smiles": "CCc1cnc(C(=O)O)c(C(=O)O)c1", "values": [{"measurement": "Potency", "setting": "[1]", "value": "inactive"}, {"measurement": "Potency", "setting": "[2]", "value": "inactive"}, {"measurement": "Potency", "setting": "[3]", "value": "inactive"}, {"measurement": "Potency", "setting": "[4]", "value": "inactive"}]}, {"smiles": "O=c1[nH]nc(-c2ccc([N+](=O)[O-])o2)o1", "values": [{"measurement": "Potency", "setting": "[1]", "value": "79.6 µM (active)"}, {"measurement": "Potency", "setting": "[2]", "value": "31.7 µM (active)"}, {"measurement": "Potency", "setting": "[3]", "value": "inactive"}, {"measurement": "Potency", "setting": "[4]", "value": "inactive"}]}, {"smiles": "CC(CC(C#N)(c1ccccc1)C(C)C)N(C)C", "note": "(stereo not given)", "values": [{"measurement": "Potency", "setting": "[1]", "value": "inactive"}, {"measurement": "Potency", "setting": "[2]", "value": "inactive"}, {"measurement": "Potency", "setting": "[3]", "value": "inactive"}, {"measurement": "Potency", "setting": "[4]", "value": "6.92 µM (active)"}]}, {"smiles": "Cc1ccc(S(=O)(=O)NC(=O)NC2CCCC2)cc1", "values": [{"measurement": "Potency", "setting": "[1]", "value": "inactive"}, {"measurement": "Potency", "setting": "[2]", "value": "inactive"}, {"measurement": "Potency", "setting": "[3]", "value": "inactive"}, {"measurement": "Potency", "setting": "[4]", "value": "inactive"}]}, {"smiles": "CCCCC(CC)COCCC#N", "note": "(stereo not given)", "values": [{"measurement": "Potency", "setting": "[1]", "value": "inactive"}, {"measurement": "Potency", "setting": "[2]", "value": "inactive"}, {"measurement": "Potency", "setting": "[3]", "value": "inactive"}, {"measurement": "Potency", "setting": "[4]", "value": "inactive"}]}, {"smiles": "Oc1ccc(Oc2ccccc2)cc1", "values": [{"measurement": "Potency", "setting": "[1]", "value": "26.8 µM (active)"}, {"measurement": "Potency", "setting": "[5]", "value": "26.8 µM (active)"}, {"measurement": "Potency", "setting": "[3]", "value": "inactive"}, {"measurement": "Potency", "setting": "[4]", "value": "inactive"}]}, {"smiles": "COC(=O)C(C)(C)C", "values": [{"measurement": "Potency", "setting": "[1]", "value": "32.2 µM (active)"}, {"measurement": "Potency", "setting": "[2]", "value": "40.5 µM (active)"}, {"measurement": "Potency", "setting": "[3]", "value": "inactive"}, {"measurement": "Potency", "setting": "[4]", "value": "inactive"}]}, {"smiles": "O=C1c2ccccc2C(=O)C1c1ccc2ccccc2n1", "values": [{"measurement": "Potency", "setting": "[1]", "value": "3.14 µM (active)"}, {"measurement": "Potency", "setting": "[2]", "value": "2.22 µM (active)"}, {"measurement": "Potency", "setting": "[3]", "value": "inactive"}, {"measurement": "Potency", "setting": "[4]", "value": "1.77 µM (active)"}]}, {"smiles": "CC(=O)OCC(=O)[C@@]1(O)CC[C@H]2[C@@H]3CCC4=CC(=O)C=C[C@]4(C)[C@@]3(F)[C@@H](O)C[C@@]21C", "values": [{"measurement": "Potency", "setting": "[1]", "value": "inactive"}, {"measurement": "Potency", "setting": "[2]", "value": "inactive"}, {"measurement": "Potency", "setting": "[3]", "value": "inactive"}]}, {"smiles": "CCC(C)C1N=C(C)C(C)S1", "note": "(stereo not given)", "values": [{"measurement": "Potency", "setting": "[1]", "value": "39.9 µM (active)"}, {"measurement": "Potency", "setting": "[5]", "value": "39.9 µM (active)"}, {"measurement": "Potency", "setting": "[3]", "value": "inactive"}, {"measurement": "Potency", "setting": "[4]", "value": "25.2 µM (active)"}]}, {"smiles": "O=c1[nH][nH]c2ccccc12", "values": [{"measurement": "Potency", "setting": "[1]", "value": "81.2 µM (active)"}, {"measurement": "Potency", "setting": "[2]", "value": "10.2 µM (active)"}, {"measurement": "Potency", "setting": "[3]", "value": "inactive"}, {"measurement": "Potency", "setting": "[4]", "value": "32.3 µM (active)"}]}, {"smiles": "C1CCN(CN2CCCCC2)CC1", "values": [{"measurement": "Potency", "setting": "[1]", "value": "inactive"}, {"measurement": "Potency", "setting": "[2]", "value": "inactive"}, {"measurement": "Potency", "setting": "[3]", "value": "inactive"}, {"measurement": "Potency", "setting": "[4]", "value": "inactive"}]}, {"smiles": "CC(=O)Oc1cccc2c1C(=O)c1c(OC(C)=O)cc(C(=O)O)cc1C2=O", "values": [{"measurement": "Potency", "setting": "[1]", "value": "inactive"}, {"measurement": "Potency", "setting": "[2]", "value": "inactive"}, {"measurement": "Potency", "setting": "[3]", "value": "inactive"}, {"measurement": "Potency", "setting": "[4]", "value": "inactive"}]}, {"smiles": "O=C1c2ccccc2C(=O)c2c1ccc(O)c2O", "values": [{"measurement": "Potency", "setting": "[1]", "value": "inactive"}, {"measurement": "Potency", "setting": "[2]", "value": "25.7 µM (active)"}, {"measurement": "Potency", "setting": "[3]", "value": "inactive"}, {"measurement": "Potency", "setting": "[4]", "value": "inactive"}]}, {"smiles": "O=C(C1CCCCC1)N1CC(=O)N2CCCc3ccccc3C2C1", "note": "(stereo not given)", "values": [{"measurement": "Potency", "setting": "[1]", "value": "4.9 µM (active)"}, {"measurement": "Potency", "setting": "[2]", "value": "inactive"}, {"measurement": "Potency", "setting": "[3]", "value": "inactive"}]}, {"smiles": "C[C@@H](O)[C@H]1C(=O)N2C(C(=O)O)=C(S[C@@H]3CN[C@H](CNS(N)(=O)=O)C3)[C@H](C)[C@H]12", "values": [{"measurement": "Potency", "setting": "[1]", "value": "9.77 µM (active)"}, {"measurement": "Potency", "setting": "[5]", "value": "15.5 µM (active)"}, {"measurement": "Potency", "setting": "[4]", "value": "3.89 µM (active)"}]}, {"smiles": "COC(=O)Cc1cccc2ccccc12", "values": [{"measurement": "Potency", "setting": "[1]", "value": "79.6 µM (active)"}, {"measurement": "Potency", "setting": "[2]", "value": "20 µM (active)"}, {"measurement": "Potency", "setting": "[3]", "value": "inactive"}, {"measurement": "Potency", "setting": "[4]", "value": "inactive"}]}]}
